Screening results as filed in PubChem.
Shown is part of a subset that was picked to be rich in hits.
Tg IFNy HTS – T. gondii growth inhibition under IFN-gamma | Toxoplasma gondii growth in IFN-gamma-treated host cells; hits give low values | actives 3.8% (n = 69,000) | AID 1259416 | activity change, negative = inhibition, % (concentration not given with the values); in the data active = activity change below about -70%, passing the limit was not always enough;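 note: host cells are HeLa cells infected with Toxoplasma gondii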
Each line names hits and unclear results; the compound was inactive in the other large screens; ! = not confirmed by another sample.

COc1ccccc1NC(=O)Nc1ccc(-c2nc(-c3cc(C)ccc3C)co2)cc1	none
Cc1cccc(C(=O)N2CCC3(CC2)Nc2cc(F)ccc2-n2cccc23)c1	none
CC(C)c1nccn1C(C)C(=O)NCCS(=O)(=O)N1CCCC1 (centres undefined)	none
O=C(Cn1ncc2c(N3CCOCC3)ncnc21)NCc1ccco1	none
CC/C=C/CC(=O)Nc1cccc(NC(=O)Cc2ccccc2)c1	none
COc1ccc(S(=O)(=O)Nc2ccc3c(c2)C(=O)N([C@@H](C)CO)C[C@H](C)[C@@H](CN(C)Cc2ccc(C(F)(F)F)cc2)OCCCC[C@@H](C)O3)cc1	Tg IFNy HTS -86
CC(=O)C1(O)Cc2c(O)c3c(c(O)c2C(OC2CC(N)C(O)C(C)O2)C1)C(=O)c1c(O)cccc1C3=O (centres undefined)	Tg IFNy HTS -79
CN(C)S(=O)(=O)c1ccc2c(c1)cc(C(=O)NC1CCCC1)n2Cc1ccncc1	none
O=C(CN1CCOCC1)Nc1ccc(Oc2ccccc2)cc1	none
Cc1ccc(NC(=O)N2CCN(Cc3nc(-c4ccccc4C)oc3C)CC2)cc1C	none
O=C(Nc1ccc(F)cc1)c1c(O)c2ccccc2[nH]c1=O	none
NC1CCCN(C(=O)c2ccc3n[nH]nc3c2)CC1 (centres undefined)	none
O=C(Cn1cnc2c([nH]c3ccccc32)c1=O)NCc1ccncc1	none
CCN(CC)C(=O)CN1CCC(Cc2cc(NC3CCCC3)nc(C)n2)CC1	none
Cc1noc(C)c1NC(=O)Nc1ccc2c(c1)C(=O)N([C@H](C)CO)C[C@@H](C)[C@@H](CN(C)S(=O)(=O)c1cccs1)OCCCC[C@H](C)O2	none
Cc1cc(Cl)ccc1OCCCC(=O)NO	Tg IFNy HTS -82.5
Cc1cccc(NC(=O)CN2C(=O)CCc3cc(S(=O)(=O)N4CCC(C)CC4)ccc32)c1	none
COC(=O)[C@@]1(C)CCC[C@]2(C)c3ccc(O)c(C(C)C)c3CCC12 (some centres undefined)	Tg IFNy HTS -76
COc1cccc(OC)c1CNC(=O)c1ccc(C2CCNC2)cc1 (centres undefined)	none
Cc1c(N(C)C)c(=O)n(-c2ccccc2)n1C	none
CN(C)S(=O)(=O)c1ccc2c(c1)cc(C(=O)NCc1ccccc1)n2Cc1ccncc1	none
Cc1ccc(N)cc1NS(C)(=O)=O	none
CCOC(=O)c1[nH]ncc1CN1CCCN(c2cccc(OC)c2)CC1	none
O=c1nc(SCc2ccc(Cl)cc2)nc(-c2ccccc2)[nH]1	none
CCN1C(=O)N(Cc2cccc(OC)c2)C(=O)C12CCN(CC(c1ccccc1)c1ccccc1)CC2	none
O=C(Cn1ncc2c(N3CCOCC3)ncnc21)Nc1ccc(F)cc1Cl	none
Cc1ccc(C(=O)N2CCCn3nnc(Cn4ccnc4)c3C2)cc1C	none
CCN1CCC2(CC1)OC(=O)C(C)=C2C(=O)NCCCN1CC(C)CC(C)C1 (centres undefined)	none
CCN1c2cc(C)ccc2-n2cccc2C12CCN(S(=O)(=O)c1ccccc1)CC2	Tg IFNy HTS -79
CC(=O)O/N=C1/C(=O)N(Cc2cc(Cl)ccc2Cl)c2ccc(Cl)cc21	Tg IFNy HTS -79
CN1CC2(CCN(C(=O)c3ccccn3)CC2)CC1COCC1CC1 (centres undefined)	none
COc1cccc(NC(=O)N2CCc3nc(-c4ccc(C)cc4)sc3C2)c1	Tg IFNy HTS -121
COc1cc(OC(C)=O)c(-c2cc(OC(C)=O)c(OC)cc2OC(C)=O)cc1OC(C)=O	none
COc1cccc2c1C(=O)c1c(O)c3c(c(O)c1C2=O)C[C@@](O)(C(=O)CO)C[C@@H]3O[C@H]1C[C@H](N)[C@H](O)[C@H](C)O1	Tg IFNy HTS -78
C#C[C@]1(OC(C)=O)CC[C@H]2[C@@H]3CCC4=C[C@@H](OC(C)=O)CC[C@@H]4[C@H]3CC[C@@]21C	none
Cc1nc(Cn2cnc(-c3nc(C(=O)NCc4ccc(F)cc4F)c4ccccn34)c2)cs1	none
COc1cccc(-c2nc(Cn3ccn4nc(-c5ccc(F)cc5)cc4c3=O)c(C)o2)c1OC	none
CN(C)CCN1C2(CCN(S(=O)(=O)c3ccccc3)C2)c2ccccc2S1(=O)=O (centres undefined)	none
COC(=O)C[C@](O)(CCCC(C)(C)O)C(=O)O[C@@H]1C(OC)=C[C@]23CCCN2CCc2cc4c(cc2[C@H]13)OCO4	Tg IFNy HTS -81.7
Cc1cnn(Cc2nc(-c3ccc(NC(=O)Cc4ccccc4C)cc3)oc2C)c1	none
Cc1cc(Cl)ccc1OCCCC(=O)N1CCN(C)CC1	none
C=CCn1c(=O)c(C(=O)Nc2cc(C)ccc2OC)c(O)c2ccccc21	none
Fc1ccc(-c2cn[nH]c2-c2cnn(Cc3ccccc3)c2)cc1	none
Oc1cc(-c2csc3ccccc23)cc2c1OCCN(CCn1cncn1)C2	none
COc1ccccc1NC(=O)N1C[C@H](O)COC[C@H]2O[C@H](CC(=O)N3CCC(Cc4ccccc4)CC3)CC[C@@H]21	none
Cc1nc(-c2ccccc2)nc2c1CCN(CC1CCOC1)CC2 (centres undefined)	none
CCN1C(=O)N(Cc2cccc(OC)c2)C(=O)C12CCN(Cc1ccc(N3CCCC3)cc1)CC2	none
CCCn1ncc(C(=O)N2CCC(c3nc(C)c(C(C)=O)s3)CC2)c1C	none
O=C(c1ccccc1)N1CCc2c([nH]c3ccccc23)C1c1cccnc1 (centres undefined)	none
Cc1cc(C)n(-c2nnc(SCC(=O)Nc3ccccc3)c3ccccc23)n1	none
CCNC(=O)Cc1ccc(-c2ccc3c(c2)OCCO3)cc1	Tg IFNy HTS -74
COc1cccc(-c2noc(-c3c(O)c4ccccc4n(C)c3=O)n2)c1OC	none
O=C(CCCCCN1C(=O)c2cccc3cccc(c23)C1=O)NO	Tg IFNy HTS -84
CCO[C@H]1CN(S(=O)(=O)c2cccnc2)[C@H]2CCCO[C@@H]12	none
CCN(CC)Cc1nc2c(o1)CN(S(=O)(=O)c1cccc(C)c1)C2	none
Cc1cccc(S(=O)(=O)N2CCC3(CC(C(=O)N(C)Cc4ccccn4)=NO3)C2)c1 (centres undefined)	none
CC(C)(C)c1nnc(NC(=O)C2CC(=O)N(CCc3c[nH]c4ccc(F)cc34)C2)s1 (centres undefined)	none
CCOc1ccc(-c2cc3c(=O)n(Cc4nc(-c5ccccc5C)oc4C)ccn3n2)cc1Cl	none
c1cc(-c2cnn3cc(-c4ccc(OCCN5CCCCC5)cc4)cnc23)ccn1	Tg IFNy HTS -75.4
N#Cc1ccccc1N1CC2(CCCCN2CC2CC2)CC1=O (centres undefined)	none
CCn1c(C2CCCN(C(=O)c3coc4c3C(=O)CCC4)C2)nn(C)c1=O (centres undefined)	none
Cc1ccc(CN(C)C(=O)c2ccc(OC3CCN(S(C)(=O)=O)CC3)c(Cl)c2)o1	none
CCn1cc(C(=O)Nc2ccc(NC(=O)c3ccc(C)o3)cc2)c(C)n1	none
CSc1ccc(C2c3[nH]c4ccccc4c3CCN2C(=O)c2ccc(N(C)C)cc2)cc1 (centres undefined)	none
O=c1[nH]nc2c(-c3ccccc3)c(-c3ccccc3)c(-c3ccccc3)nn12	Tg IFNy HTS -106
CC(C)c1nn(-c2ccccc2)c2c1C(c1ccoc1)CC(=O)N2 (centres undefined)	none
Nc1ncc(C(=O)N2CCC3(CCCO3)CC2)c(-c2ccccc2)n1	none
O=C(Oc1ccc(Oc2ccccc2)cc1)N1CCC(OC(=O)n2ccnc2)CC1	Tg IFNy HTS -97.2
CC(=O)N1CCC(C(=O)N2CCc3cc(-c4csc(C5CC5)n4)ccc32)CC1	none
O=C(Oc1cccccc1=O)c1ccccc1	none
C[C@H]1CCCCO[C@H](CN(C)C(=O)C2CCCCC2)[C@@H](C)CN([C@@H](C)CO)C(=O)c2cc(NS(=O)(=O)c3ccccc3)ccc2O1	none
Cn1ccc2c(-c3cc(N4CCCCC4)ncn3)ccnc21	none
COc1cccc(NC(=O)Cn2ncc3c(N4CCCCCC4)ncnc32)c1	none
Cc1cccc(-c2ccc([C@H]3[C@H]4CN(S(=O)(=O)c5ccccc5F)CCCCN4[C@H]3CO)cc2)c1	none
COCCCNc1nc(-c2ccc(OC)cc2)nc2ccccc12	none
Cc1ccc(C(=O)N2CCOCC2)cc1	none
O=C(Nc1cccc(F)c1)c1c(O)c2cccnc2n(-c2cccc(F)c2)c1=O	none
CC[C@H]1CN(C(=O)c2cnn3ccccc23)CC[C@@]1(C)O	none
